# Of roughly 7,900 targets only a part is listed; those with a hit were picked by preference. About 0.6% of all pairs of compound and target were hits. A number with no mark means an inactive call.
# Columns and labels:
# Assay in all cases: log2 fold change, soluble protein after heating vs DMSO (PISA); higher = thermal stabilisation; K562 cells, 10 uM, 30 min; active = over 0.2 and 3.5 SD of the protein, either way, in both replicates (recomputed)
# [1] = compound: C1COCCN1CCN2C3=CC=CC=C3N=C2NC(=O)C4=CC(=CC=C4)[N+](=O)[O-] [IRAK-1-4 Inhibitor I]
# Procedure, shortened: (§1)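 Values are thermal stability changes relative to control samples and are taken from duplicates. They are stated as log2 fold changes. Before quantification by TMTpro 16plex LC-MS/MS with equalised channel sums, K562 cells at 2×10^6 cells/mL were treated with 10 μM compound for 30 min, heated in aliquots for 3 min across 48°C-58°C, pooled, extracted in PBS with 0.5% NP-40 at 4°C, and centrifuged at 21,000xg for 90 min to give the soluble supernatant.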
# [2] = compound: C=CC(=O)N1CCC[C@@H](n2nc(-c3ccc(Oc4ccccc4)cc3)c3c(N)ncnc32)C1 [ibrutinib]
# Procedure, shortened: as §1
# [3] = compound: CC(=O)c1cnc2ccc(-c3cc(Cl)c(O)c(Cl)c3)nc2c1N[C@H]1CC[C@H](CN(C)C)CC1
# Procedure, shortened: as §1
# [4] = compound: CC(C)(C)Cn1c(N)nc2ccc(-c3[nH]c(C(C)(C)C)nc3-c3ccc(F)cc3)nc21 [ralimetinib]
# Procedure, shortened: as §1
# [5] = compound: CC(C)(O)CC(=O)NCCn1ccc2ncnc(Nc3ccc(Oc4cccc(C(F)(F)F)c4)c(Cl)c3)c21
# Procedure, shortened: as §1
# [6] = compound: CC(C)C1=C2N=C(C=C(N2N=C1)NCC3=CC=CC=C3)NCCCCCCN
# Procedure, shortened: as §1
# [7] = compound: CC(C)C[C@@H](C=O)NC(=O)[C@H](CC(C)C)NC(=O)[C@H](CC(C)C)NC(=O)OCc1ccccc1
# Procedure, shortened: as §1
# [8] = compound: CC(C)N(C[C@H]1O[C@@H](n2cnc3c(N)ncnc32)[C@H](O)[C@@H]1O)[C@H]1C[C@@H](CCc2nc3cc(C(C)(C)C)ccc3[nH]2)C1 [pinometostat]
# Procedure, shortened: as §1
# [9] = compound: CC1=C(C(CC(=O)N1)C2=CC=C(C=C2)C(F)(F)F)C(=O)NC3=C(C=C4C(=C3)C=NN4)F
# Procedure, shortened: as §1
# [10] = compound: CC1=C(C2=C(C=C1)C(=O)C3=CC=CC=C3N2CCCN)C
# Procedure, shortened: as §1
# Sequence of UniProt O15021 (O15021 whole entry, looked up): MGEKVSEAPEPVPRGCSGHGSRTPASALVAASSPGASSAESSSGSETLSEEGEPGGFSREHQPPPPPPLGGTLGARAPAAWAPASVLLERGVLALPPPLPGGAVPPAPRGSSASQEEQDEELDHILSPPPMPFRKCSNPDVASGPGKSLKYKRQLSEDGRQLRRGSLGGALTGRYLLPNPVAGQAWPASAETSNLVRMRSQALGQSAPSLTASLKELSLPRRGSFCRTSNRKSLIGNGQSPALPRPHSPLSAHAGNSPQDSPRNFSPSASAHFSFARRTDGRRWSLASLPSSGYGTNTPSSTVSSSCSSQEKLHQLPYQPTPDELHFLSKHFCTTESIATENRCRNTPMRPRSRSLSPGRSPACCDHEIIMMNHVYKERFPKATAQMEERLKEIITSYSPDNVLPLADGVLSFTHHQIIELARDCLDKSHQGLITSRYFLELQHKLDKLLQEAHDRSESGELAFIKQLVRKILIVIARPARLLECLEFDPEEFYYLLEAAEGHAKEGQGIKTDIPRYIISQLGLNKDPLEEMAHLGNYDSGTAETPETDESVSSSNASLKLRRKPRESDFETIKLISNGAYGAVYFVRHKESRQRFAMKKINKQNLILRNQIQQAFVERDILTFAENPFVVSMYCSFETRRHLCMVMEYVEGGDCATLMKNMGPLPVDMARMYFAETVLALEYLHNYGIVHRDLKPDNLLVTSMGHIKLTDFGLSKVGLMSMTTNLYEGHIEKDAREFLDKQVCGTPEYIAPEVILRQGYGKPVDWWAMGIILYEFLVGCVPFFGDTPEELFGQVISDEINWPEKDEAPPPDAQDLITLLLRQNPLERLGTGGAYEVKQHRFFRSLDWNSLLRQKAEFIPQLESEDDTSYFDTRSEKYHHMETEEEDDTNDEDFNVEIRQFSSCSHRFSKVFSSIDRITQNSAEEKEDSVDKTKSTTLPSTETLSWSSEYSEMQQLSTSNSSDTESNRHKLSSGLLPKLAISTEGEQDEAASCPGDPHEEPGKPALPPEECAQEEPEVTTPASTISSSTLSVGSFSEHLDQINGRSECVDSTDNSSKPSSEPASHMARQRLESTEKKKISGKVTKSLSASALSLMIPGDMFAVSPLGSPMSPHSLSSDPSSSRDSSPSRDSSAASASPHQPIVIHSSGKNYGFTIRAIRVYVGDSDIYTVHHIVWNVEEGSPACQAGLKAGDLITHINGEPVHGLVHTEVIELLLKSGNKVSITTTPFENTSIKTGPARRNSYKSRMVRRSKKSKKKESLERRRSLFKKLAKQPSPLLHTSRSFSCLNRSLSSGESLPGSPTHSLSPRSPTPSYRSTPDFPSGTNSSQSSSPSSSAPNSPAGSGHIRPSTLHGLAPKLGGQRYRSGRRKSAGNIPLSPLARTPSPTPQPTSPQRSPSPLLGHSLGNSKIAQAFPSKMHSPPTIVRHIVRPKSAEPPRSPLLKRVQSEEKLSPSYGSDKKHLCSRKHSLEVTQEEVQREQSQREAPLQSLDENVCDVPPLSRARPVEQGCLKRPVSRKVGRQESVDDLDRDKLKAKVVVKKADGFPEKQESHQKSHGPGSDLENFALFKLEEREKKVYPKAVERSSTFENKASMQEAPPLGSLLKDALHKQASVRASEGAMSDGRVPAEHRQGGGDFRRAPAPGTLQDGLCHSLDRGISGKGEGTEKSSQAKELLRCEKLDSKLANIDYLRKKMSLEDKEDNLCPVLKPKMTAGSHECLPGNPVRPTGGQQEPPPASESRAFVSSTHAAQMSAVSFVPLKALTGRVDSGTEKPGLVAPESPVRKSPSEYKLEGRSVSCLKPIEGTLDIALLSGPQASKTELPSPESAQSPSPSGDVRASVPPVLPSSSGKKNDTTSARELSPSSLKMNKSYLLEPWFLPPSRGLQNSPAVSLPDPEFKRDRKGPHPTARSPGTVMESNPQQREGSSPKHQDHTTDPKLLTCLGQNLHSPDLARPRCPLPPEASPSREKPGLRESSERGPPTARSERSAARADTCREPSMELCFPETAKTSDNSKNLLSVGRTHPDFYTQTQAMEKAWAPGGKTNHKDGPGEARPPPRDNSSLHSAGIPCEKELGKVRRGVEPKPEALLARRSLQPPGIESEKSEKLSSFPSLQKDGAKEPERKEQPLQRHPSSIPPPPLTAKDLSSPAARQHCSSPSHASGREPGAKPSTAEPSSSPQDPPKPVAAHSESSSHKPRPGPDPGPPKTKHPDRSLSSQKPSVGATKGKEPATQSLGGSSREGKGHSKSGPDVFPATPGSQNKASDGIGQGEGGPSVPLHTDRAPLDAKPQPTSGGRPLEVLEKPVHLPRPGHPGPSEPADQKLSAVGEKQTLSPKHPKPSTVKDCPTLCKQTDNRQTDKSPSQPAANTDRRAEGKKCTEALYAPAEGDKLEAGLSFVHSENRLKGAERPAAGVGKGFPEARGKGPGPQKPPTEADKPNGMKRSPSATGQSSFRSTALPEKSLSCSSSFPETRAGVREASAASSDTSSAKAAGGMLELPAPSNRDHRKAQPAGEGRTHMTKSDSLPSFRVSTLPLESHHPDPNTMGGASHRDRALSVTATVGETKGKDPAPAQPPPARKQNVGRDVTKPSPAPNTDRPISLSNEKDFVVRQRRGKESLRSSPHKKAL
# Sequence of UniProt Q96G25 (Q96G25 whole entry, looked up): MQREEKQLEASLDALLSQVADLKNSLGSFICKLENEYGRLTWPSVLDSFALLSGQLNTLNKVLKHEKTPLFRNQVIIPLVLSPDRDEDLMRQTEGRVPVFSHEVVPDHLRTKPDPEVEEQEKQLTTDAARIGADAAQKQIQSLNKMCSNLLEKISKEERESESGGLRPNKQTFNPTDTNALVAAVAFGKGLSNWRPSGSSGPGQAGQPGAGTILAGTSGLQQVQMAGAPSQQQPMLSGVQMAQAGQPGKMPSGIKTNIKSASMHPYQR
# Sequence of UniProt Q9BY66 (Q9BY66 whole entry, looked up): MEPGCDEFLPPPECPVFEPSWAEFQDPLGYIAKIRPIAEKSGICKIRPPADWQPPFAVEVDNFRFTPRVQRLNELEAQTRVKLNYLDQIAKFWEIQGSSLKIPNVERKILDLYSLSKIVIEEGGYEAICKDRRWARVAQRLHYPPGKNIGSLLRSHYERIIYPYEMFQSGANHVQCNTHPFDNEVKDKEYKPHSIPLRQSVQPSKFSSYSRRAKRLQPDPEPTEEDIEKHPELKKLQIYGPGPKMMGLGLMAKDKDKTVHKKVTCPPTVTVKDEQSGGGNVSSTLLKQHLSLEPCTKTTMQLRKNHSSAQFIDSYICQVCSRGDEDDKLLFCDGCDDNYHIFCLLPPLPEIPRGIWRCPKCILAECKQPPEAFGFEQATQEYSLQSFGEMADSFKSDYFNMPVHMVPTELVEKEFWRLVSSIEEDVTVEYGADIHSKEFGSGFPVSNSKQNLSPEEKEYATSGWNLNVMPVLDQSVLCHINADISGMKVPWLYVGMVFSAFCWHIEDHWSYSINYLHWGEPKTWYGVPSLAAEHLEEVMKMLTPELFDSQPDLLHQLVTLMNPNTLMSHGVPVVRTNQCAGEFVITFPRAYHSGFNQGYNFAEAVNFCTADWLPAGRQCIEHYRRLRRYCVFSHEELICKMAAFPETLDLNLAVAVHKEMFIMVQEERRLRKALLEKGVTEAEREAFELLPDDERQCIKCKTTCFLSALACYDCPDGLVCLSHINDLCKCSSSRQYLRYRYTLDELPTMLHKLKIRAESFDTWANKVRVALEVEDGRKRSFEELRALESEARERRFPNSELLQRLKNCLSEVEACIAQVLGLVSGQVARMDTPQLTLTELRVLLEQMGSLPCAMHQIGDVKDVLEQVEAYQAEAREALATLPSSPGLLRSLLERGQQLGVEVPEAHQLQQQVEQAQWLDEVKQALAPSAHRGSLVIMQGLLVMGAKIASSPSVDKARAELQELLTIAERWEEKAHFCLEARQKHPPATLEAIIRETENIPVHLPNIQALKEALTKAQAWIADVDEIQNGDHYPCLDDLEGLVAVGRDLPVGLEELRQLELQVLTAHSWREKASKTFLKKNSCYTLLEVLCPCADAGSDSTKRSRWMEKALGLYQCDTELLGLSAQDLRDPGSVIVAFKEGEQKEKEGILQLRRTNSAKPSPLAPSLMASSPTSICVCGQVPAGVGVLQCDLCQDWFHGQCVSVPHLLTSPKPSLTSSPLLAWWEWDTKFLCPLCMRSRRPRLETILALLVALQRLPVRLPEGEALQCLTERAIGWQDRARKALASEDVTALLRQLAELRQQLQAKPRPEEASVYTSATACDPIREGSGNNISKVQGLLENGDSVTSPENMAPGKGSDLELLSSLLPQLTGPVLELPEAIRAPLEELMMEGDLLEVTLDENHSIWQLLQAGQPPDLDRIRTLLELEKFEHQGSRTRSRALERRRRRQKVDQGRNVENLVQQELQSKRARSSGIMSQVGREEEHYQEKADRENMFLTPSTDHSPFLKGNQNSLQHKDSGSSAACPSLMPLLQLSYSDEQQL
# Sequence of UniProt P33947 (P33947 whole entry, looked up): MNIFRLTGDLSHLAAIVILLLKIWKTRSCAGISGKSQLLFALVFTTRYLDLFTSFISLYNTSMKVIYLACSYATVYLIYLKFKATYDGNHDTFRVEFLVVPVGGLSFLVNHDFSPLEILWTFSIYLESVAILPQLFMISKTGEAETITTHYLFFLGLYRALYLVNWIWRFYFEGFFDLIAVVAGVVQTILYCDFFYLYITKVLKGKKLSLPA
# Sequence of UniProt Q96AQ8 (Q96AQ8 whole entry, looked up): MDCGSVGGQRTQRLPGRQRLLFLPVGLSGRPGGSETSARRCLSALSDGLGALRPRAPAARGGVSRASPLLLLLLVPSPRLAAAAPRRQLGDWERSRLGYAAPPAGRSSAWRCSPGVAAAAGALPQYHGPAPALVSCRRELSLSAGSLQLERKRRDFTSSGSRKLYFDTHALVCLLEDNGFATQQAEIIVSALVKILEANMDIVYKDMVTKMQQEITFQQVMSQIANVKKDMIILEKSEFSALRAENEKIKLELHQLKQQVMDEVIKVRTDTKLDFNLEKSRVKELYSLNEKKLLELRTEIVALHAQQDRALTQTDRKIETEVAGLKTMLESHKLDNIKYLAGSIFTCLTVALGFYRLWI
Target,log2 fold change [1],log2 fold change [2],log2 fold change [3],log2 fold change [4],log2 fold change [5],log2 fold change [6],log2 fold change [7],log2 fold change [8],log2 fold change [9],log2 fold change [10]
KIF11 (UniProt P52732),-0.097,-0.049,0.063,0.045,-0.024,-0.229,0.04,0.188,0.006,-0.014
IRF3 (UniProt Q14653),0.002,0.13,-0.019,-0.037,0,-0.065,-0.015,-0.002,0.04,0.02
KDELR2 (UniProt P33947),-0.007,0.03,-0.14,0.127,-0.035,-0.047,-0.568 (active),-0.008,0.024,0.103
KCT2 (UniProt Q8NC54),0.039,0.029,-0.04,-0.014,0.004,-0.118,-0.011,0.009,0.035,-0.035
MAP1LC3B2 (UniProt A6NCE7),-0.002,-0.053,-0.059,-0.026,0.008,-0.087,0.009,-0.008,-0.041,-0.01
LONP2 (UniProt Q86WA8),-0.016,-0.023,-0.033,0.103,-0.135,0.004,-0.609 (active),-0.008,-0.271,-0.009
MAST4 (UniProt O15021),-0.025,-0.138,-0.089,-0.479 (active),-0.091,-0.085,0.002,-0.057,-0.027,0.268
ILVBL (UniProt A1L0T0),0.073,0.048,-0.027,-0.075,-0.053,0.058,-0.018,0.066,-0.013,0.025
MED16 (UniProt Q9Y2X0),0,0.003,-0.358 (active),0.033,-0.029,-0.008,0.064,0.112,-0.019,0.17
ILF2 (UniProt Q12905),-0.095,0.027,0.155,0.131,0.082,0.318,-0.024,0.064,-0.014,0.204
MCUR1 (UniProt Q96AQ8),0.011,0.041,-0.077,0.118,-0.018,0.065,-0.242 (active),-0.059,0.015,-0.002
LNPK (UniProt Q9C0E8),0.041,0.013,0.004,-0.019,0.016,0.05,-0.011,-0.01,0.016,-0.035
LTN1 isoform 3 (UniProt O94822),-0.05,-0.015,-0.02,0.007,-0.136,-0.305 (active),0.055,0.098,-0.007,0.093
LEMD3 (UniProt Q9Y2U8),0.04,0.03,-0.173,-0.082,-0.09,-0.056,0.039,-0.026,0.068,0.101
MIEF1 (UniProt L0R8F8),0.071,0.065,0.022,-0.004,0.011,-0.021,-0.053,-0.005,0.052,-0.004
LARP1 (UniProt Q6PKG0),-0.131,0.009,-0.059,0.031,0,-0.088,0.036,0.109,0.021,-0.303 (active)
LYN (UniProt P07948),-0.016,0.4 (active),-0.456 (active),0.045,0.018,-0.03,0.24,0.065,0.008,0.078
MASTL (UniProt Q96GX5),-0.001,-0.008,-0.061,0.001,-0.393 (active),-0.028,0.138,0.07,0.022,
"LRBA, A0A494BZW2",0.02,0.018,-0.009,0.01,0,-0.436,0.041,0.076,0.006,-0.237
LIMD1 (UniProt Q9UGP4),0.03,0.033,-0.008,0.035,-0.035,0.044,-0.072,0.016,0.003,-0.032
LYPLA2 (UniProt O95372),0.062,0.003,-0.134,-0.036,-0.106,-0.04,-0.056,-0.067,-0.021,0.197
LMF2 (UniProt Q9BU23),0.006,-0.035,0.001,-0.008,-0.029,-0.152,0.08,0.008,-0.018,0.001
MFN2 (UniProt O95140),-0.033,0.03,-0.055,-0.014,0.009,-0.479 (active),0.032,-0.017,-0.022,0.049
MAP4 (UniProt P27816),0.003,0,0.012,0.025,0.012,0.076,0.019,0.001,0.006,0.08
MAPK9 (UniProt P45984),-0.002,-0.016,0.278 (active),0.208,0.005,-0.037,-0.032,-0.032,-0.022,0
IWS1 (UniProt Q96ST2),-0.026,-0.027,0.492 (active),-0.04,-0.09,0.166,-0.04,0.014,-0.044,-0.301 (active)
MIA2 (UniProt Q96PC5),-0.036,0.008,-0.059,-0.003,0.03,-0.155,0.035,0.043,0.077,0.032
MED8 isoform 2 (UniProt Q96G25),-0.051,0.038,-0.216,-0.013,-0.081,0.05,0.06,-0.043,0.016,
JMJD6 isoform 3 (UniProt Q6NYC1),-0.02,-0.011,-0.049,-0.065,0.019,-0.041,0.004,-0.016,0.013,0.102
KDM5D isoform 3 (UniProt Q9BY66),-0.042,-0.222,-0.05,-0.083,-0.155,0.036,0.114,-0.047,0.043,-0.103

# From the supplement of paper PMC10849652
